We go through one sequence from article PMC7862700, “An all-to-all approach to the identification of sequence-specific readers for epigenetic DNA modifications on cytosine”.

Holding throughout (experiment): DAPPL (digital affinity profiling via proximity ligation, sequencing); 10 mM Tris-HCl pH 7.5, 50 mM NaCl, 1 mM DTT, 4% glycerol, room temperature, 30 min; GST-TFs on glutathione beads, 16-mer random dsDNA library, 0.1% formaldehyde crosslink after washing; high values mean tight binding
What all share (conditions): protein: recombinant; tags: N-terminal GST; dsDNA, one strand shown

In one test the target is T1, GABPA (Homo sapiens, UniProt Q06546 1-454).
T1 sequence: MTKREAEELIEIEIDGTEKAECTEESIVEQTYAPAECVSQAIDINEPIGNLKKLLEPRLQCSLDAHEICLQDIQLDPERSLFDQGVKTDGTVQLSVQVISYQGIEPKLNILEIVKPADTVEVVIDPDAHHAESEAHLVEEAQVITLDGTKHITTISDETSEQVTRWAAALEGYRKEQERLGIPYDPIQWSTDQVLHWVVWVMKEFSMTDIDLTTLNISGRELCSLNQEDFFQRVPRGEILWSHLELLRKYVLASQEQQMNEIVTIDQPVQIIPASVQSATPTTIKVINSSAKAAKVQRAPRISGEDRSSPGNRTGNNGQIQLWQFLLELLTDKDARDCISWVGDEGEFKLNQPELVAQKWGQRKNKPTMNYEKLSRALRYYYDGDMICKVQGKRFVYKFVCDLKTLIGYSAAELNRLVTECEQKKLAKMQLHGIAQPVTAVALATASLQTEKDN
In a few lines: (§1)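 GST fusions of human transcription factors were expressed in yeast and captured with glutathione beads. Once given DNA barcodes and pooled alongside a tag-only sample, they were incubated for 30 min at room temperature with 200 nmole of a random double-stranded 16-mer DNA library in Tris/NaCl/DTT/glycerol buffer, then washed, crosslinked (0.1% formaldehyde), proximity-ligated, PCR-amplified and sequenced on an Illumina NextSeq500. The binding signal of each hexamer is its read frequency for a factor divided by its frequency for the tag-only sample.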

A further test deals with ELF1 (Homo sapiens, UniProt P32519 1-619). The method in brief: as §1
In another test the target is T2, EHF (Homo sapiens, UniProt Q9NZC4 1-300).
T2 sequence: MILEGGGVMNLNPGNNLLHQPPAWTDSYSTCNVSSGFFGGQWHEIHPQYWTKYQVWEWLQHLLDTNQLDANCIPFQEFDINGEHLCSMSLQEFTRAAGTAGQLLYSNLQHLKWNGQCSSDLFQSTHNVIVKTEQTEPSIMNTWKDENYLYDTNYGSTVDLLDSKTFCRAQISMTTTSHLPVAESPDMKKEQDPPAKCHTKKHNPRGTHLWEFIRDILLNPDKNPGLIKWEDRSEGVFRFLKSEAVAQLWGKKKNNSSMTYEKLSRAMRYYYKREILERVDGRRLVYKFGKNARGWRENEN
The method in brief: as §1

A further test deals with SPI1 (Homo sapiens, UniProt P17947 1-270). In a few lines: as §1
The target in a further test is SPIB (Homo sapiens, UniProt Q01892 1-262). In a few lines:
as §1

The target in the next test is ETV5 (Homo sapiens, UniProt P41161 1-510). The method in brief: as §1
A further test concerns the target ELF4 (Homo sapiens, UniProt Q99607 1-663). The method in brief: as §1
The target in the next test is T3, ELK4 (Homo sapiens, UniProt P28324-2 1-405).
T3 sequence: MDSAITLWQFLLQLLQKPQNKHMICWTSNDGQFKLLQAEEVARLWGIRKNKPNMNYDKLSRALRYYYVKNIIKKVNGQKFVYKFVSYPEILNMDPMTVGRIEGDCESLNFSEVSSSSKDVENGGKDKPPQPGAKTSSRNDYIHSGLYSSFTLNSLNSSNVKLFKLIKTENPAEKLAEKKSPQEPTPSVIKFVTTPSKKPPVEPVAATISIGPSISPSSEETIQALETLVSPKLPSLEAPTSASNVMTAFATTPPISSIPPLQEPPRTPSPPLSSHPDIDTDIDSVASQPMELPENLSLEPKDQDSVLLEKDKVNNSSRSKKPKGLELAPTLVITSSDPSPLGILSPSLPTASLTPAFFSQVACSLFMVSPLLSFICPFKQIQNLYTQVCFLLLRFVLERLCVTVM
In a few lines: as §1

A further test concerns the target T4, ETV2 (Homo sapiens, UniProt O00321 1-342).
T4 sequence: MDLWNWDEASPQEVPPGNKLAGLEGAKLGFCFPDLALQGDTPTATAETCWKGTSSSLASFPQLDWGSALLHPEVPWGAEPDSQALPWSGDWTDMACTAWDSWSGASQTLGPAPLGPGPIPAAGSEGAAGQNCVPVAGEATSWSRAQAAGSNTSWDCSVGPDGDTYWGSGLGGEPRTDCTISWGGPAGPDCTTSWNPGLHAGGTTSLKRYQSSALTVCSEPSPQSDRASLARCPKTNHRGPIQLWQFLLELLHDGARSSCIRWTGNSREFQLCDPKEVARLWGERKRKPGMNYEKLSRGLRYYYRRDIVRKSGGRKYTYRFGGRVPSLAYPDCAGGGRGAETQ
The method in brief: as §1

The next test deals with T5, ELF3 (Homo sapiens, UniProt P78545 1-371).
T5 sequence: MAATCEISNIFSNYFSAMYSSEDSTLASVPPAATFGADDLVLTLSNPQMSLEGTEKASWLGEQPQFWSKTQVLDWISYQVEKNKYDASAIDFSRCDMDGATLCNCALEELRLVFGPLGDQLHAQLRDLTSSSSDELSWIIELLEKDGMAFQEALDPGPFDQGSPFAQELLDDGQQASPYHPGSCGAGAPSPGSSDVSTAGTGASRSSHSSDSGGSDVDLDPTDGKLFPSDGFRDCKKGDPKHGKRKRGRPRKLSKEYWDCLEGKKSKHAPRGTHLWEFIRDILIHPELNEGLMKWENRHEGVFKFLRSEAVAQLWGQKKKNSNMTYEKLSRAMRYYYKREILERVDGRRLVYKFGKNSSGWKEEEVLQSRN
In a few lines: as §1

The target in the next test is ETV1 (Homo sapiens, UniProt P50549 1-477). In a few lines: as §1
The next test concerns the target T6, ETV3 (Homo sapiens, UniProt P41162-2 1-143).
T6 sequence: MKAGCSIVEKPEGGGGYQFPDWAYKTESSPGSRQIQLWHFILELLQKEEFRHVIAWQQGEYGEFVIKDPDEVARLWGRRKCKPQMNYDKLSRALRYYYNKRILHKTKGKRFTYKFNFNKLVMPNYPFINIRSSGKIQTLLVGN
In a few lines:
as §1

The target in the next test is ETV6 (Homo sapiens, UniProt P41212 1-452). In a few lines:
as §1

SPIB, sequence (Q01892 whole entry): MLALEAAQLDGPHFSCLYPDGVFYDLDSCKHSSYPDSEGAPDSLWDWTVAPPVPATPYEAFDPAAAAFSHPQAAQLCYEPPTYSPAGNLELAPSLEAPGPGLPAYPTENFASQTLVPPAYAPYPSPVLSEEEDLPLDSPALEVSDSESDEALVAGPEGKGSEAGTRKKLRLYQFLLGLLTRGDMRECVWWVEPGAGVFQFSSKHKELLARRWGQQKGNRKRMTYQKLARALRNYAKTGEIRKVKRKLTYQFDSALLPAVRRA
ETV6, sequence (P41212 whole entry): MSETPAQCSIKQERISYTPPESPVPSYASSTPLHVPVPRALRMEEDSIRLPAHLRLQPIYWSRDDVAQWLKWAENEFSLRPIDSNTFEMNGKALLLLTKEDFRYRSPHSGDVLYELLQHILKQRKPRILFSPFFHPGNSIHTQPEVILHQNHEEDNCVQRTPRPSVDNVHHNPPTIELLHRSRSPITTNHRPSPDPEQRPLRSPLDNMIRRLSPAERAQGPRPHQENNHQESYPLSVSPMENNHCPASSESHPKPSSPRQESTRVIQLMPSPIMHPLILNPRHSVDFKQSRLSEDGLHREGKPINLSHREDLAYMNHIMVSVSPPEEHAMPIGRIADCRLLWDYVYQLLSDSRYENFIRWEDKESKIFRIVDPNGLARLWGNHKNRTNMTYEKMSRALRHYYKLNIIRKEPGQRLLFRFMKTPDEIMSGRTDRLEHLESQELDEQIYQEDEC
ELF1, sequence (P32519 whole entry): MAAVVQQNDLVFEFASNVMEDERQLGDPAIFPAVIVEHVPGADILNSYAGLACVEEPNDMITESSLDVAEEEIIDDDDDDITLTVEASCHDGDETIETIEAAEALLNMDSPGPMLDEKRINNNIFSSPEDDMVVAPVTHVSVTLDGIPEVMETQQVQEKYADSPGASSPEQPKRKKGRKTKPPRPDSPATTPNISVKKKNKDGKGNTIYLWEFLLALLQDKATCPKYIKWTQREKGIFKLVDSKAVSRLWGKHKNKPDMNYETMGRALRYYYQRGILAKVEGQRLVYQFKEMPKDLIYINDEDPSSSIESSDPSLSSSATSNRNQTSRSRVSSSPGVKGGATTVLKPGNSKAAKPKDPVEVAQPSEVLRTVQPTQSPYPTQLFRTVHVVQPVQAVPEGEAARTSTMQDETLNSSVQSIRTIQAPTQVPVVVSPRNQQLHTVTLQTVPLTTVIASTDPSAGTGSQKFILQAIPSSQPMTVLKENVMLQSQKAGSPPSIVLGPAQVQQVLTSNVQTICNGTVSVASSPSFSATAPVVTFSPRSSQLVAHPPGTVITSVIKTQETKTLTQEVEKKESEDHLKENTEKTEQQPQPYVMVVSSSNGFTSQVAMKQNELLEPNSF
ETV5, sequence (P41161 whole entry): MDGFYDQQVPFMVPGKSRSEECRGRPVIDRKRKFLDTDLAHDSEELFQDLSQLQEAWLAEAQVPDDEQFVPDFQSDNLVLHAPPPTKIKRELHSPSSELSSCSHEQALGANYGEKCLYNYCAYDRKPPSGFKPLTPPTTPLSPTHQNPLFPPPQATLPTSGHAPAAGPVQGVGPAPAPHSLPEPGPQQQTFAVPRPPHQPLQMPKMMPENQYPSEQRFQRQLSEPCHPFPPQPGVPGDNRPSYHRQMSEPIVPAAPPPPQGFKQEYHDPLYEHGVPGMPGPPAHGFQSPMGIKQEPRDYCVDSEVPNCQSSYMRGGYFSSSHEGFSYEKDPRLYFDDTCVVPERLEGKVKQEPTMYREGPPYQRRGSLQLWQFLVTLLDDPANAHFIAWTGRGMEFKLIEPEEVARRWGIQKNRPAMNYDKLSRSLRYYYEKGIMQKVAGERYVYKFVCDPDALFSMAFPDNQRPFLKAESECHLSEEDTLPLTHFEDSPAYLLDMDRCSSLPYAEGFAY
ETV1, sequence (P50549 whole entry): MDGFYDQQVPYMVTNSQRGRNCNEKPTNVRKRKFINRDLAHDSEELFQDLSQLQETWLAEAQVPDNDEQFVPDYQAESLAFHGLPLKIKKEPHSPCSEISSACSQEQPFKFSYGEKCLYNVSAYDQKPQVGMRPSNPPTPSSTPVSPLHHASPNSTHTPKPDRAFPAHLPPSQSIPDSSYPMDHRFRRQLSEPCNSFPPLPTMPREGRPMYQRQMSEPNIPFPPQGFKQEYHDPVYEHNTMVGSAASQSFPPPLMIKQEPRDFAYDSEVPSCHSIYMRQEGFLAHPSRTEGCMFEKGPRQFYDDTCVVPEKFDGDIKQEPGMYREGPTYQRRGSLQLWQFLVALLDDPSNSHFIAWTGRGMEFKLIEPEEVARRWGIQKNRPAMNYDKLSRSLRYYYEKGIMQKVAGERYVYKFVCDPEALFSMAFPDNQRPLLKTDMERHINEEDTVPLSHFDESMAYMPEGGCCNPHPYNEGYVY
ELF4, sequence (Q99607 whole entry): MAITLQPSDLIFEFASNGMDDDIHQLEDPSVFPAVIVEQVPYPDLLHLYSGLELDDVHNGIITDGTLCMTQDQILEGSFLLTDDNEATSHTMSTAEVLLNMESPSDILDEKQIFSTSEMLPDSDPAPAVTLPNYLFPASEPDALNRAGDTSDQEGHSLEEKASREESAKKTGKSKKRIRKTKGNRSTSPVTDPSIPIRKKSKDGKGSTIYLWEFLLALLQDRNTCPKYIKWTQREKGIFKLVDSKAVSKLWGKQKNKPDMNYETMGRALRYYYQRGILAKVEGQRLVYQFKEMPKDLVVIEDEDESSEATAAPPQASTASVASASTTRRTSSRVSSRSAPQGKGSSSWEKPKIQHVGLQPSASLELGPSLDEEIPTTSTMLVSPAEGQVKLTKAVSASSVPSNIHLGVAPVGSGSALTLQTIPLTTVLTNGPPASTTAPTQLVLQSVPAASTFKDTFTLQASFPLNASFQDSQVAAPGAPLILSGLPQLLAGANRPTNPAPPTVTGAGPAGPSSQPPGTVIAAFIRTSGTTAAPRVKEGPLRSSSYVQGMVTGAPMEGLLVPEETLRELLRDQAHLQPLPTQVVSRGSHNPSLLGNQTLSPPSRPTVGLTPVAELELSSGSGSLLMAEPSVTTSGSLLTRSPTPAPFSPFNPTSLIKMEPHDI

In the case of ACGCGG, the binding signal in the test with GABPA is 1.01 fold enrichment (6-mer frequency, TF over GST control); with ELF1 it was 1.03 fold enrichment (6-mer frequency, TF over GST control); with EHF, 1.04 fold enrichment (6-mer frequency, TF over GST control); with SPI1, 1.02 fold enrichment (6-mer frequency, TF over GST control); with SPIB it was 1.04 fold enrichment (6-mer frequency, TF over GST control); in the test with ETV5, 1.02 fold enrichment (6-mer frequency, TF over GST control). The binding signal was 1 fold enrichment (6-mer frequency, TF over GST control) with ELF4; 1.03 fold enrichment (6-mer frequency, TF over GST control) with ELK4; 1.18 fold enrichment (6-mer frequency, TF over GST control) in the test with ETV2; 1.07 fold enrichment (6-mer frequency, TF over GST control) with ELF3; 1.02 fold enrichment (6-mer frequency, TF over GST control) in the test with ETV1; 1.02 fold enrichment (6-mer frequency, TF over GST control) in the test with ETV3. Moreover, the binding signal with ETV6 is 1.07 fold enrichment (6-mer frequency, TF over GST control).
